The record followed here is PubChem BioAssay.

The structures appear in SMILES notation. The source made the active and inactive calls.

This assay in a line: osmotic lysis modulators in infected erythrocytes, primary screen, PSAC antagonist project, cell-based, P. falciparum Indochina, OD700, 3 h (AID 1156). To be noted: higher = more signal, called active from +8 up or from −8 down.
For `C=CCOC(=O)[C@H]1[C@@H]2C(=O)O[C@@H](c3ccccc3)[C@@H](c3ccccc3)N2[C@@H](c2ccc(OCCOC(=O)[C@H]3C[C@H]4C(=O)N[C@@H](CCCCNC(C)=O)C(=O)N4[C@H]3c3ccc(O)cc3)cc2)[C@]12C(=O)Nc1ccc(I)cc12`, the z-score was 0.675 (inactive). Turning to `Cc1nc2cc(Br)ccc2c(=O)o1`, the z-score was 0.193 (inactive). The value for `CCCC[C@H]1OB(O)C[C@H]2C1=C(COC)Cn1c(=O)n(-c3ccccc3)c(=O)n12` was 0.11 (inactive); that for `COc1ccc([Si](C)(C)[C@@H]2[C@@H](CCO)O[C@]3(C(=O)N(Cc4ccc(N(C=O)c5ccccc5)cc4)c4ccccc43)[C@H]2C)cc1` was 0.287 (inactive); that for `CC(C)[Si](C#Cc1ccc(Oc2ccccc2)cc1)(O[Si](C#Cc1ccc(Oc2ccccc2)cc1)(C(C)C)C(C)C)C(C)C` was 0.226 (inactive).

Consider `CN1C=C(C(=O)OCCS(C)(=O)=O)C(C(=O)OCCS(C)(=O)=O)=CC(c2ccc(CO)cc2)=CC1C1CC1` (stereo unspecified), for which the z-score is -0.107 (inactive). As for `COc1ccc(CCNC(=O)[C@@]2(Sc3ccc(C)cc3)CC(=O)N(C(C)C)[C@@H]2c2ccc(CO)cc2I)cc1`, the z-score is 0.445 (inactive). In the case of `CC1(C)[C@@H]2CC(C(O)C3C=CC4C(=O)N(c5ccccc5)C(=O)C4N3Nc3ccc([N+](=O)[O-])cc3)=C[C@H]1C2` (stereo partly specified), the z-score was 2.92 (inactive).

With `NC(=O)NCC#Cc1ccc2c(c1)[C@]1(C(=O)N2)[C@H](c2ccccc2OCCO)N2[C@H](c3ccccc3)[C@H](c3ccccc3)OC(=O)[C@H]2[C@@H]1C(=O)Nc1nc2ccccc2s1`, the z-score is -5.62 (inactive).

Consider `COC(=O)C(CC#Cc1ccc2c(c1)[C@]1(C(=O)N2)[C@H](C(=O)Nc2nc3ccccc3s2)[C@H]2C(=O)O[C@H](c3ccccc3)[C@H](c3ccccc3)N2[C@@H]1c1ccc(O)cc1)C(=O)OC`, for which the z-score is -4.32 (inactive). On to `C=CCC(OC(C)=O)[C@@H]1[C@@H](N(Cc2ccc(-c3cccc(C(F)(F)F)c3)o2)C(=O)c2ccc(C)cc2)c2cc(OCCCO)ccc2N1C(=O)Cc1ccc2ccccc2c1` (stereo partly specified), for which the z-score was -0.305 (inactive). The value for `O=C1O[C@H](c2ccccc2)[C@H](c2ccccc2)N2[C@H]1[C@@H](C(=O)N1CCCCCCC1)[C@]1(C(=O)Nc3ccc(C#CC4=CCCCC4)cc31)[C@H]2c1ccc(OCCO)cc1` was 1.08 (inactive). Take `CCCCCN1CC=CC23O[C@@H]4C=CCCOC(=O)C4[C@H]2C(=O)N(CCCCCO)[C@@H]3C1=O` (stereo partly specified): the z-score was 2.68 (inactive). The value for `COCCCNC(=O)[C@]1(CCC(=O)OC(C)(C)C)N=C(c2ccc(OCCCO)cc2)O[C@@H]1c1ccccc1CN=[N+]=[N-]` was 0.785 (inactive).

On to `O=C1c2ccccc2[C@](Cc2ccccc2I)(C(=O)NCCN2CCOCC2)[C@H](c2ccc(CO)cc2)N1C1CCCCC1`, for which the z-score is 0.664 (inactive). With `COc1ccc([Si](C)(C)[C@H]2[C@H](CCO)O[C@@]3(C(=O)N(Cc4ccc(N(C=O)c5ccccc5)cc4)c4ccccc43)[C@@H]2C)cc1` the figure was -0.149 (inactive).
